Many of the other results were omitted from the sample, so hits are more common in it than they were.
FBPA Giardia inh: blocks Giardia fructose-bisphosphate aldolase activity | A8B2U2 | Potency, µM (series often up to 59.6 µM), usual class: inhibitors | 290,000 compounds, 0.71% hits | purified Giardia FBPA; also: nearly all actives have a fitted effect of over 55% in size
Target sequence (A8B2U2 whole entry, looked up): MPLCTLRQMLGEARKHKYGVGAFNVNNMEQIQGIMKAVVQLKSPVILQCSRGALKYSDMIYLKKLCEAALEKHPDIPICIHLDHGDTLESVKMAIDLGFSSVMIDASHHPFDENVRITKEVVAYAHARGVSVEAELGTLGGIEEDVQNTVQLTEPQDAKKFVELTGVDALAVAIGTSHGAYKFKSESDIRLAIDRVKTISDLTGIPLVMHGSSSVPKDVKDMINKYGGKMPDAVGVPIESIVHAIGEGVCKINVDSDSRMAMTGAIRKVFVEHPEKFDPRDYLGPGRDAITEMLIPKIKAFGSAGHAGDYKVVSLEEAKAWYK
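Giardia FBPA (40 nM reagent) was preincubated 10 min at RT with compound (up to 57.5 uM final), then substrate plus GAPDH/TPI/NAD/arsenate coupling system with diaphorase/resazurin was added; resorufin fluorescence (525/598 nm) was read after 20 min.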
Cruzain inh Det: cruzain (T. cruzi) inhibition with detergent; P25779; purified cruzain, Z-FR-AMC fluorescence, 0.01% Triton; Potency, µM, most hits filed as inhibitors; 200,000 compounds, 0.43% hits; AID 1478; also: nearly all actives have a fitted effect of over 40% in size
Target sequence (P25779 123-467 limits assumed): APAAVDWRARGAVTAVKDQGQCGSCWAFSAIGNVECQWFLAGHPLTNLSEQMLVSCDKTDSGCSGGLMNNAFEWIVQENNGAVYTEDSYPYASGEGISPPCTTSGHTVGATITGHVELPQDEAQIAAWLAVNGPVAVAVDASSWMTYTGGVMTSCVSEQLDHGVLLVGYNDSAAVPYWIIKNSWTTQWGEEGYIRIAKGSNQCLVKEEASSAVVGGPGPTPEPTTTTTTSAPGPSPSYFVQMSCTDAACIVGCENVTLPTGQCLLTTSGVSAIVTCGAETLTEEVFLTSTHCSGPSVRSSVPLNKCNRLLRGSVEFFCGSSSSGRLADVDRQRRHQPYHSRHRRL
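Detergent-containing arm of a paired screen for aggregation-based inhibition: 0.01% Triton X-100 present. Cruzain at 1.5 nM cleaved 2 uM Z-FR-AMC at pH 5.5 with 5 mM DTT; AMC fluorescence gain over 60 s measured activity.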
Cruzain noTriton: blocks cruzain activity in detergent-free assay; AID 1476; 200,000 compounds, 2.3% hits; Potency, µM, most hits filed as inhibitors; purified cruzain, Z-FR-AMC fluorescence, no detergent; P25779; also: nearly all actives have a fitted effect of over 40% in size
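Purified cruzain at 1.5 nM, pre-incubated 15 min with compound at room temperature in 100 mM sodium acetate pH 5.5, 5 mM DTT, 0.00005% Triton X-100. Reaction started with 2 uM Z-FR-AMC; AMC fluorescence increase over 60 s gives rate.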
Large screens that a line does not name were inactive. Calls follow the shape of the dose curve; as a rule, active = well fitted curve in the direction sought with a large enough effect; inconclusive = small, poorly fitted or top-dose-only effect, or another doubt; inactive = no such curve, though single readings can be large; an effect the other way counts as inactive or inconclusive.

CCOCCOC(=O)c1[nH]c2c(c1C)C(=O)CC(c1ccc(N(C)C)cc1)C2 (stereo not drawn)	none
Cc1ccc(OCCCn2c(CCNC(=O)C3CCCCC3)nc3ccccc32)c(C)c1	Cruzain inh Det 2.5µM (no result: FBPA Giardia inh)
O=C1C(Cl)=C(N2CCOCC2)C(=O)N1c1cccc(Cl)c1	Cruzain inh Det 12.6µM, Cruzain noTriton 12.6µM
COc1ccc2nc(NC(=O)C3CCN(S(=O)(=O)c4cccs4)CC3)sc2c1	Cruzain noTriton inconclusive
N[C@@H](CCCCO)C(=O)O	none (no result: FBPA Giardia inh)
CC(=O)c1cccc(NC(=O)c2nc(-c3ccccc3)n(-c3ccccc3C)n2)c1	Cruzain noTriton 7.9µM (no result: FBPA Giardia inh)
CC(=O)Nc1ccc(-c2cc(-c3ccccc3)nc(-c3ccccc3)n2)cc1	Cruzain noTriton inconclusive
Cc1cccc(C(=O)N2CCc3cc(CNC(=O)c4cc5ccccc5[nH]4)ccc32)c1	Cruzain noTriton 32µM (no result: FBPA Giardia inh)
O=c1c2oc3ccccc3c2n(Cc2cccc(C(F)(F)F)c2)c(=O)n1Cc1ccc2c(c1)OCO2	none (no result: FBPA Giardia inh)
Cc1ccc2oc(-c3cc(NC(=O)c4ccco4)ccc3Cl)nc2c1	none (no result: FBPA Giardia inh)
CCC1CC=CC2C1C(=O)N(Cc1ccccc1)C2c1cccc([N+](=O)[O-])c1 (stereo not drawn)	none (no result: Cruzain inh Det, Cruzain noTriton)
COc1ccc2cc(C(=O)N/N=C/c3sc4ccccc4c3O)ccc2c1	FBPA Giardia inh inconclusive, Cruzain inh Det 28µM, Cruzain noTriton inconclusive
O=C(CCc1cn(Cc2ccccc2F)c2ccccc12)NCc1ccc(Cl)cc1	none (no result: FBPA Giardia inh)
C=CCN1c2ccccc2[C@]23C[C@@H](C(=O)OC)N(C(=O)COCc4ccccc4)C2=NC(C(=O)OC)=C(C(=O)OC)[C@H]13	none (no result: Cruzain inh Det, Cruzain noTriton)
NC1=Nc2ccccc2Oc2ccccc21	Cruzain inh Det inconclusive, Cruzain noTriton 25µM
O=C(NC(=S)Nc1cc(Cl)ccc1N1CCOCC1)c1ccc(-c2cccc(Cl)c2)o1	Cruzain noTriton 7.94µM
Nc1ccc(-c2nc3ccc(N)cc3o2)cc1	Cruzain inh Det 20µM, Cruzain noTriton 16µM
Nc1nc2c(c(=O)[nH]1)CN(CCCN1CCOCC1)CN2	none (no result: FBPA Giardia inh)
O=C(COc1ccc(Cl)cc1)Nc1nnc(-c2ccc3c(c2)CCCC3)o1	Cruzain noTriton 7.9µM
N#Cc1c(-c2ccccc2)cc(-c2ccccc2)nc1SCC(O)CS(=O)(=O)Cc1ccc(Cl)cc1 (stereo not drawn)	Cruzain noTriton 7.9µM (no result: FBPA Giardia inh)
Cc1cc(NC(=O)CSc2nc(-c3cccc(F)c3)nc3c2c(=O)n(C)c(=O)n3C)no1	none (no result: FBPA Giardia inh)
O=C(c1ccc(F)cc1)n1ccc(-c2cnc(-c3ccccc3)s2)n1	Cruzain noTriton 6.3µM
Cc1ccccc1-n1c(SCC(=O)N/N=C/c2c(C)nn(-c3ccccc3)c2C)nc2ccccc2c1=O	Cruzain noTriton inconclusive
CC(=O)c1nn(-c2cccc(Br)c2)cc1C(=O)c1ccc(C)cc1	none
O=C(CNC(=O)c1ccccc1)NCCc1nc2ccccc2[nH]1	none
N[C@H](CSSC[C@@H](N)C(=O)O)C(=O)O	none (no result: Cruzain inh Det, Cruzain noTriton)
Cc1ccc(NC(=O)Cn2c(=O)n(Cc3nc(-c4ccccc4)no3)c(=O)c3cc4c(cc32)OCO4)cc1F	Cruzain noTriton 12.6µM (no result: FBPA Giardia inh)
Cc1cccc(NC(=O)c2ccc(Cn3nc(N4CCN(c5ccccc5)CC4)ccc3=O)o2)c1C	Cruzain noTriton inconclusive (no result: FBPA Giardia inh)
COCCCn1c(=N)c(C(=O)NCC2CCCO2)cc2c(=O)n3cccc(C)c3nc21 (stereo not drawn)	Cruzain inh Det 25µM, Cruzain noTriton inconclusive
O=C1OCCN1C(=O)[C@H]1[C@H](c2ccc([N+](=O)[O-])cc2)C(c2ccc(F)cc2)=NN1c1ccc(Br)cc1	Cruzain noTriton 8.9µM
COc1ccc(NS(=O)(=O)c2cc(NC(=O)/C=C/c3cccs3)ccc2N2CCOCC2)cc1	Cruzain noTriton inconclusive
O=C(Nc1cccc2cccnc12)[C@@H]1[C@@H](C(=O)O)[C@H]2CC[C@@H]1O2	none (no result: FBPA Giardia inh)
Cc1ccc(C)c(NC(=O)C2CCCN2S(=O)(=O)c2ccc3c(c2)CCCC(=O)N3)c1 (stereo not drawn)	none (no result: FBPA Giardia inh)
O=C(O)[C@@H]1[C@@H]2O[C@H]([C@@H](Br)[C@H]2Br)[C@H]1C(=O)O	none (no result: FBPA Giardia inh)
COc1ccc(-c2nsc(NC(=O)c3ccccc3Br)n2)cc1	none (no result: FBPA Giardia inh)
CC(C)(C)c1nnc(NS(=O)(=O)c2cc(Cl)ccc2Cl)s1	none (no result: Cruzain inh Det, Cruzain noTriton)
CCOC(=O)c1c(C)[nH]c(CCC(=O)Nc2c(Cl)cc(OC)cc2OC)c1C	none (no result: FBPA Giardia inh)
C=C(C#N)C(=O)OCC	none (no result: FBPA Giardia inh)
C=CC(=O)OCC(CO)(COC(=O)C=C)COC(=O)C=C	none (no result: FBPA Giardia inh)
CCC=O	none (no result: FBPA Giardia inh)
CCc1ccccc1NC(=O)CN1C(=O)C2CCCN2c2ncc(Cl)cc21 (stereo not drawn)	none
Cc1ccc(S(=O)(=O)N2Cc3ccccc3CC2C(=O)Nc2ccc3c(c2)OCO3)cc1 (stereo not drawn)	Cruzain noTriton inconclusive
Cc1cc(/C=N\NC(=O)CC(=O)NC2CCCCC2)c(C)n1-c1ccc(Cl)c(Cl)c1	none
COc1ccc(N/N=C(/C)c2cnnc(-c3ccccc3)n2)cc1	Cruzain noTriton 16µM
COc1cc([C@@H]2Oc3cc([C@H]4Oc5cc(O)cc(O)c5C(=O)[C@H]4O)ccc3O[C@H]2CO)ccc1O	none
O=[N+]([O-])c1ccc(N2CCOCC2)cc1NC(c1ccccc1)c1ccccc1	Cruzain noTriton inconclusive
COCCCn1c(=N)c(C(=O)NCc2ccco2)cc2c(=O)n3cccc(C)c3nc21	none (no result: FBPA Giardia inh)
COC(=O)[C@]1(C)CC[C@@]2(C)CC[C@@]3(C)C4=CC=C5C(=CC(=O)C(O)=C5C)[C@@]4(C)CC[C@@]3(C)C2C1 (stereo partly drawn)	none
CCOC(=O)COc1ccc(C(=O)c2ccccc2)c(O)c1	none
CC(C)(C)c1ccc(OCC2CO2)cc1 (stereo not drawn)	none (no result: FBPA Giardia inh)
CC(NC(=O)NC(N)=O)(C(F)(F)F)C(F)(F)F	none
COc1ccc(/C=C2\SC(=O)N=C2N)cc1	Cruzain noTriton 31.6µM
Nc1ccc(C(=O)Nc2nc3ccccc3s2)cc1	none
O=C(/C=C/c1ccco1)NC(=S)Nc1cc(-c2nc3ccccc3s2)ccc1Cl	Cruzain noTriton 6.3µM
COC(=O)/C=C\c1cc(O)ccc1O	none
O=C(CSc1nc2ccccc2s1)Nc1ccc(Cl)c(C(=O)O)c1	none (no result: Cruzain inh Det, Cruzain noTriton)
O=C(CSc1nc2ccccc2[nH]1)c1ccc2c(c1)OCO2	Cruzain noTriton 2.51µM
CC(=O)C1=C(C)NC(SCC(=O)c2ccc(Cl)cc2Cl)=C(C#N)C1c1ccco1 (stereo not drawn)	FBPA Giardia inh inconclusive, Cruzain noTriton 32µM
Cc1nc(NC(=O)COC(=O)CCc2nc3ccccc3s2)c(Cl)cc1Cl	none
CCc1ccc(NC(=O)c2cc(-c3ccc(F)cc3)on2)cc1	none (no result: Cruzain inh Det, Cruzain noTriton)
O=C1CC(SCc2nc3ccccc3[nH]2)C(=O)N1c1ccc(F)c(Cl)c1 (stereo not drawn)	Cruzain noTriton 16µM
CCOC(=O)/C=C(\C)Sc1cc(=O)oc2ccccc12	none
CC(C)=CCC1=C(O)c2ccccc2C(=O)C1=O	FBPA Giardia inh 1.12µM
Cc1ccc(C(=O)NC(=S)Nc2cccc(-c3nc4ccccc4s3)c2)cc1	Cruzain noTriton inconclusive
Cc1ccccc1OCC(=O)Nc1sc(C(=O)Nc2cccc(C)c2C)c(C)c1C#N	Cruzain noTriton 7.9µM
Cc1ccc(SCc2ccc(C(=O)Nc3cc([N+](=O)[O-])ccc3C)cc2)cc1	none (no result: FBPA Giardia inh)
CCn1c(CCCNC(=O)c2ccc(F)cc2)nc2ccccc21	none
O=C(Nc1cc(-c2nc3ccccc3s2)ccc1Cl)c1ccc2c(c1)OCO2	Cruzain noTriton inconclusive (no result: FBPA Giardia inh)

Source: PubChem
